According to the supplement of paper PMC11624193, “Coupling cellular drug-target engagement to downstream pharmacology with CeTEAM” (Nature Communications, 2024):
Structures can show the parent of a compound that is named as a salt. A number with no mark means an inactive call.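 How the source made its calls: active = log2 fold change beyond 2 SD from the library mean after excluding viability outliers; inactive = within 2 SD.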

These compounds were tested against PARP1 L713F-nLuc biosensor (HCT116) (UniProt P09874) (assay: PARP1 L713F-nLuc/akaLuc ratio relative to DMSO control (biosensor stabilization) (fold change); higher = more PARP1 biosensor stabilization (target engagement / stabilizer), active = hit call of the paper). Conditions: stock concentration (mM; final µM = stock mM x 1): 10; 24 h.
Chain of PARP1 L713F-nLuc biosensor (HCT116) (P09874 whole entry L713F, looked up): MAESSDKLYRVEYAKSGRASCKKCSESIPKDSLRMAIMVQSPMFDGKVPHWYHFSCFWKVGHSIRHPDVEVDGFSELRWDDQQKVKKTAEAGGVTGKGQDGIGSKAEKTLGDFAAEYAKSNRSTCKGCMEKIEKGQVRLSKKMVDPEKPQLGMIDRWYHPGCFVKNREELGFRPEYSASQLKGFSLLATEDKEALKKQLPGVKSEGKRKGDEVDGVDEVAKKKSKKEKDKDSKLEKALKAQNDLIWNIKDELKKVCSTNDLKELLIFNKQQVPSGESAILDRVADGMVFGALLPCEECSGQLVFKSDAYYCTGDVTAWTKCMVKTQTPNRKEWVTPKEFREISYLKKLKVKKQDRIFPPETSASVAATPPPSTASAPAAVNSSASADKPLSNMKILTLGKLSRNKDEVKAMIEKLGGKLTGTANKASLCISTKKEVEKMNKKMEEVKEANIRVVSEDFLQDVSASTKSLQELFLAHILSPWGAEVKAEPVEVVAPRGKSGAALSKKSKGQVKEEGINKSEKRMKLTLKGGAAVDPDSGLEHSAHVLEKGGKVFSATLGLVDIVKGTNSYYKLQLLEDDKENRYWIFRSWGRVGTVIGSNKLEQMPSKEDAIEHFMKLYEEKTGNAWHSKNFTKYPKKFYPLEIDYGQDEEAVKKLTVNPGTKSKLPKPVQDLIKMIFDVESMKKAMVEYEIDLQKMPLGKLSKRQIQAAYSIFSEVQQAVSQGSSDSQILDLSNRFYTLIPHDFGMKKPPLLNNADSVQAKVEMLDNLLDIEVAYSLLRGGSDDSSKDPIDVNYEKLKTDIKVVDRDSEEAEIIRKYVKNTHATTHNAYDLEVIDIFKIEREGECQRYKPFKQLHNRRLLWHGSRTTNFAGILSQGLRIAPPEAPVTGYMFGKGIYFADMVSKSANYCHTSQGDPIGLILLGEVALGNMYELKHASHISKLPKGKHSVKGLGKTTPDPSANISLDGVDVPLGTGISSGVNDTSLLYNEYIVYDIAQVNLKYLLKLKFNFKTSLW

Compound	PARP1 L713F-nLuc/akaLuc ratio
O=C(O)CNC(=O)C1=C(O)CCN(Cc2ccc(Oc3ccc(Cl)cc3)nc2)C1=O	1.22
COc1cc2nc(N3CCCN(C)CC3)nc(NC3CCN(Cc4ccccc4)CC3)c2cc1OC	0.488
CC[C@]1(O)C[C@H]2CN(CCc3c([nH]c4ccccc34)[C@@](C(=O)OC)(c3cc4c(cc3OC)N(C=O)[C@H]3[C@@](O)(C(=O)OC)[C@H](OC(C)=O)[C@]5(CC)C=CCN6CC[C@]43[C@@H]65)C2)C1 [Vincristine sulfate]	0.783
COc1ccc2cc3[n+](cc2c1OC)CCc1cc(O)c(O)cc1-3 [Demethyleneberberine]	1.47
O=c1c(O)c(-c2ccc(O)c(O)c2)oc2cc(O)c(O)c(O)c12 [Quercetagetin]	0.792
COC(=O)c1cc(CN2CCN(C(=N)N)CC2)cc(C(=O)N2CCN(C(=O)c3ccc(C(=N)N)cc3)CC2)c1 [CBB1007 (trihydrochloride)]	0.723
CC(=O)NCC(=O)N1[C@@H]2CC[C@H]1c1ccc(Nc3ncc(C(F)(F)F)c(NC4CCC4)n3)cc12	1.27
O=c1c(-n2ccnn2)c[nH]n1-c1cc(N2CCOCC2)ncn1 [Molidustat]	0.788
N#Cc1c(N2CCCC2)nc(N)c2c(N)nc(N3CCCC3)cc12	1.1
O=C(O)CNC(=O)c1c(O)cc(CCc2ccccc2)n2ncnc12 [Enarodustat]	1.29
CC1(N)CCN(c2cnc(-c3cccc(Cl)c3Cl)c(N)n2)CC1 [SHP099 dihydrochloride]	0.78
